About 8,800 targets were measured; listed, in parts, are those with a hit and a random draw of the rest. About 0.5% of all pairs of compound and target were hits. Values without a mark were called inactive.
Tests used:
Assay in all cases: log2 fold change, soluble protein after heating vs DMSO (PISA); higher = thermal stabilisation; K562 lysate, 10 uM; active = over 0.2 and 3.5 SD of the protein, either way, in both replicates (recomputed)
[1] = compound: CCCS(=O)(=O)Nc1ccc(F)c(C(=O)c2c[nH]c3ncc(-c4ccc(Cl)cc4)cc23)c1F [vemurafenib]
Method in brief: (§1)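 Pellets of K562 cells were dounce-homogenised in PBS pH 7.4 with 1 mM MgCl2, and the crude extract was held at 1 mg/mL protein for a 30 min treatment with 10 μM compound. Aliquots were heated for 3 min over 48°C-58°C and pooled before NP-40 was added to 0.5% at 4°C. The supernatant from 21,000xg for 90 min was quantified by TMTpro 16plex LC-MS/MS with channel sums equalised. Values are reported from duplicates as log-two fold change in thermal stability relative to solvent controls.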

[2] = compound: CCCS(=O)(=O)Nc1ccc(F)c(C(=O)c2c[nH]c3ncc(Cl)cc23)c1F
Method in brief: as §1

[3] = compound: CCN(CCCOc1ccc2c(Nc3cc(CC(=O)Nc4cccc(F)c4)[nH]n3)ncnc2c1)CCOP(=O)(O)O [barasertib]
Method in brief: as §1

[4] = compound: CC[C@@H]1C(=O)N(C)c2cnc(Nc3ccc(C(=O)NC4CCN(C)CC4)cc3OC)nc2N1C1CCCC1
Method in brief: as §1

[5] = compound: CC[C@@H]1C(=O)N(C)c2cnc(Nc3ccc(C(=O)N[C@H]4CC[C@H](N5CCN(CC6CC6)CC5)CC4)cc3OC)nc2N1C(C)C [volasertib]
Method in brief: as §1

[6] = compound: CCn1c(C(=O)N(C2CC2)C2CC2)cc2c3c(ncn3C)c(Nc3cc(C)n(C)n3)nc21
Method in brief: as §1

[7] = compound: CCn1cc(-c2ccnc3[nH]c(-c4cccc(CN(C)C)c4)cc23)c(-c2ccc(NC(=O)N(C)C)cc2)n1
Method in brief: as §1

[8] = compound: CN1CCC(CNc2ccc3ncc(-c4cccc(OC(F)(F)F)c4)n3n2)CC1
Method in brief: as §1

[9] = compound: CN1CCN(CCOc2cc(OC3CCOCC3)c3c(Nc4c(Cl)ccc5c4OCO5)ncnc3c2)CC1 [saracatinib]
Method in brief: as §1

[10] = compound: CN1CCN(c2nc(C3=C(c4c[nH]c5ccccc45)C(=O)NC3=O)c3ccccc3n2)CC1 [sotrastaurin]
Method in brief: as §1

Chain of UniProt P19367 (P19367 whole entry, looked up): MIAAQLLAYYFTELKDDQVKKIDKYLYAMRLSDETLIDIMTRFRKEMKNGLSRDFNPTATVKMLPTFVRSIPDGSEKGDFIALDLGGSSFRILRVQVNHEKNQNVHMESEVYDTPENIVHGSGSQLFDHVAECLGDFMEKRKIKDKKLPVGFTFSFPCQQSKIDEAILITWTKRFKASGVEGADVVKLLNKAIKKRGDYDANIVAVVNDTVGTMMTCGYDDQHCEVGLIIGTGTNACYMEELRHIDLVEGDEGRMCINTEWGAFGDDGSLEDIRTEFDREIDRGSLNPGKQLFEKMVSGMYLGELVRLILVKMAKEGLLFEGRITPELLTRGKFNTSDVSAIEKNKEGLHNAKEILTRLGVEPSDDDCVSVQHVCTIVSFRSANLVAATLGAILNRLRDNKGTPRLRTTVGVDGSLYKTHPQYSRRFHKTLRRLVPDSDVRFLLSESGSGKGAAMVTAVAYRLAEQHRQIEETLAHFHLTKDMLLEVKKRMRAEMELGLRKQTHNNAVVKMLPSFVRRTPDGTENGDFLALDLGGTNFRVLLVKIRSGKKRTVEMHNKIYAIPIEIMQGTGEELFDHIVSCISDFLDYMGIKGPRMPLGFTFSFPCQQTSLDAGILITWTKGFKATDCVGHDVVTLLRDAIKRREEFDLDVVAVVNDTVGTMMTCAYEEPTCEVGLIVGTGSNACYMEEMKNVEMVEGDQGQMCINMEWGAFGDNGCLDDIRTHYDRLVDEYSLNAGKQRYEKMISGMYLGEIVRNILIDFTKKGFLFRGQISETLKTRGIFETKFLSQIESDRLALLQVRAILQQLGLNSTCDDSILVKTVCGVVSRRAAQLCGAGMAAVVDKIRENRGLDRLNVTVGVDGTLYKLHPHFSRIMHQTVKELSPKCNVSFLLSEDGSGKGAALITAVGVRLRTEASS
Chain of UniProt Q14145 (Q14145 whole entry, looked up): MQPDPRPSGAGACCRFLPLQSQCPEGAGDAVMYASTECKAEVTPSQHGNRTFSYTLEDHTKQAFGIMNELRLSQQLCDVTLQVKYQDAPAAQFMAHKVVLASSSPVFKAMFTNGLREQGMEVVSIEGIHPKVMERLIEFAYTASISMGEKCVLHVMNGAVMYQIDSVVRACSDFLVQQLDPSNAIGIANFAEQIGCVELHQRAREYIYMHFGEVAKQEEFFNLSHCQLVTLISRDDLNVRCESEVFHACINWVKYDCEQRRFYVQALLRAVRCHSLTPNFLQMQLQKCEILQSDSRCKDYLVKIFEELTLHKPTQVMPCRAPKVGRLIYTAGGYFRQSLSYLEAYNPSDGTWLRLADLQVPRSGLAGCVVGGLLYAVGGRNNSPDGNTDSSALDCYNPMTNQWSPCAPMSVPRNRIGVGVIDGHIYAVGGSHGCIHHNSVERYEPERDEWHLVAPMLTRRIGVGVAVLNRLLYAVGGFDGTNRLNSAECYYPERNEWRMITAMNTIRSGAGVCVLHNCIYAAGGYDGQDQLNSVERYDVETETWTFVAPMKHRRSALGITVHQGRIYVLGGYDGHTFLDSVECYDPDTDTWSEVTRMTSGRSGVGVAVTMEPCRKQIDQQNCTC
Chain of UniProt Q99795 (Q99795 whole entry, looked up): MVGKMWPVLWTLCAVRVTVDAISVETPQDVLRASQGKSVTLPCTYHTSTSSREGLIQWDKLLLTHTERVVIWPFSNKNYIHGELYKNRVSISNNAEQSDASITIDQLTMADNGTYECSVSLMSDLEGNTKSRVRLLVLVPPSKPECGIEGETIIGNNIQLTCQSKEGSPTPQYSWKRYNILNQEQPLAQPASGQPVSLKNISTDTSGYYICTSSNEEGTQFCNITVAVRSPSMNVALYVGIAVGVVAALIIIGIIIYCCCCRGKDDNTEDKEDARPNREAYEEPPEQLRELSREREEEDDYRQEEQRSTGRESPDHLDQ
Chain of UniProt O14979 (O14979 whole entry, looked up): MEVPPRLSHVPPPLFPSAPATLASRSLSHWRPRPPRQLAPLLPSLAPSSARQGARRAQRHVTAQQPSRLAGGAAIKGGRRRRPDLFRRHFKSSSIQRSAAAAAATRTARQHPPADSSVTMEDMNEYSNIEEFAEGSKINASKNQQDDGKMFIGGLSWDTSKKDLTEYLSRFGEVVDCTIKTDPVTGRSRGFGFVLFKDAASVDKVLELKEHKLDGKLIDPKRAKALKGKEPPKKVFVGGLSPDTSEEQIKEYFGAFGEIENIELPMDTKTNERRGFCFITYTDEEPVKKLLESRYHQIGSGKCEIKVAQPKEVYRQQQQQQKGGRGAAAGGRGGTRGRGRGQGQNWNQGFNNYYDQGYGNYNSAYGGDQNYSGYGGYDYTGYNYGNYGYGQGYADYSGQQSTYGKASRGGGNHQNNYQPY
Chain of UniProt Q9H4A5 (Q9H4A5 whole entry, looked up): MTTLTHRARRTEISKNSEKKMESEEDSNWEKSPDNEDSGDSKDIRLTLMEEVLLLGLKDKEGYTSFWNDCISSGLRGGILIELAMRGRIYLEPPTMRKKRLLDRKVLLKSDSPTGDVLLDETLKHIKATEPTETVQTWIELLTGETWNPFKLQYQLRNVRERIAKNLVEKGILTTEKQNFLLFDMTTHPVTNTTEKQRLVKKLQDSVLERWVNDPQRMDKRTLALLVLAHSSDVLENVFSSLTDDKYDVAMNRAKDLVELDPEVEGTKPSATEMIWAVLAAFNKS
Chain of UniProt P55795 (P55795 whole entry, looked up): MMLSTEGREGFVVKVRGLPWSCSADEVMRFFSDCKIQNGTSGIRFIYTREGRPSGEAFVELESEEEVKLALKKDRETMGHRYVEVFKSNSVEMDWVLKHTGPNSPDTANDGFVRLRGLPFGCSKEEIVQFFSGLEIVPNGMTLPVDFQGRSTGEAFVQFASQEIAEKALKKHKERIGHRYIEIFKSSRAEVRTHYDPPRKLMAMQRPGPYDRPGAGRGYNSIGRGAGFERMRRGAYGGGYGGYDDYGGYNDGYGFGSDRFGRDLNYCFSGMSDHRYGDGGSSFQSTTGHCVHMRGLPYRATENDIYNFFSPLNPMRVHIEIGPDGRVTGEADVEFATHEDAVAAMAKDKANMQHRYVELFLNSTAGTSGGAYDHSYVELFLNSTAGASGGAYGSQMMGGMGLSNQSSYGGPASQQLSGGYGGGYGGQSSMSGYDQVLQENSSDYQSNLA
Chain of UniProt Q9P107 (Q9P107 whole entry, looked up): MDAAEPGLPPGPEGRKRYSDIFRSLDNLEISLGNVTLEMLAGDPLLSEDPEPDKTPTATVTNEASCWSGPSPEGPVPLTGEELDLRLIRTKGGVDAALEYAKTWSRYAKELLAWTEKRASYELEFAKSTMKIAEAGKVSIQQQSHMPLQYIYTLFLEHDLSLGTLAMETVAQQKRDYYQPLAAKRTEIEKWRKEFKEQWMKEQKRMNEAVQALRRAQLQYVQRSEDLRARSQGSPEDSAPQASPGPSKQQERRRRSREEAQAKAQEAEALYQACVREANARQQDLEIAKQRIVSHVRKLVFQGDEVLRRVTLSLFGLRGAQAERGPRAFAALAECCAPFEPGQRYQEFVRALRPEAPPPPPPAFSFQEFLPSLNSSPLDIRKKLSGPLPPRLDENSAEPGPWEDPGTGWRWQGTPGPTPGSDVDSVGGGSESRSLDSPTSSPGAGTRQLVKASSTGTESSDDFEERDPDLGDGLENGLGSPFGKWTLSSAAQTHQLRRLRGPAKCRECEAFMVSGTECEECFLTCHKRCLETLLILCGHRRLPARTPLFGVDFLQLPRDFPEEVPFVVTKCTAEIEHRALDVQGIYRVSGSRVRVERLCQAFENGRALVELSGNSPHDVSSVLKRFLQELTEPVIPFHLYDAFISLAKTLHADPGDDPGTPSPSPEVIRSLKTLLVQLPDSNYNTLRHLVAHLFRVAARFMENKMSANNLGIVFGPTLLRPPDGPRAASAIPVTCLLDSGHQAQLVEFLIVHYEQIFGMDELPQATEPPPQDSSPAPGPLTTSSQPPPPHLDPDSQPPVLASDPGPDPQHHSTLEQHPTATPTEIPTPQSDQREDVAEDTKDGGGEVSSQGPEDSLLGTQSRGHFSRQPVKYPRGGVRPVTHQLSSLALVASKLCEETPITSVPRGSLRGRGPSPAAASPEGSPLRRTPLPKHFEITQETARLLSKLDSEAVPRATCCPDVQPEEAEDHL
Chain of UniProt Q58FG1 (Q58FG1 whole entry, looked up): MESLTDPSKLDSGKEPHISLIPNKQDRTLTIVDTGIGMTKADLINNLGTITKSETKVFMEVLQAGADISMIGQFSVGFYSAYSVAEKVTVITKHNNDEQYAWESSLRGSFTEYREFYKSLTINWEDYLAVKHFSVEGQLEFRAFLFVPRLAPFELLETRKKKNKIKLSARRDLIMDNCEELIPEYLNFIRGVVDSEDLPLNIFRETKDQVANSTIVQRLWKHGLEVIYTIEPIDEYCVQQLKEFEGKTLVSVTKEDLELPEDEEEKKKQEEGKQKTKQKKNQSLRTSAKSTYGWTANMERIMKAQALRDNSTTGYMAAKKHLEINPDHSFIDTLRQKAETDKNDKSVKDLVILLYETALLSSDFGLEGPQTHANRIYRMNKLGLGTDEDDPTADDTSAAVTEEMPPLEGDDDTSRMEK
Chain of UniProt P14866 (P14866 whole entry, looked up): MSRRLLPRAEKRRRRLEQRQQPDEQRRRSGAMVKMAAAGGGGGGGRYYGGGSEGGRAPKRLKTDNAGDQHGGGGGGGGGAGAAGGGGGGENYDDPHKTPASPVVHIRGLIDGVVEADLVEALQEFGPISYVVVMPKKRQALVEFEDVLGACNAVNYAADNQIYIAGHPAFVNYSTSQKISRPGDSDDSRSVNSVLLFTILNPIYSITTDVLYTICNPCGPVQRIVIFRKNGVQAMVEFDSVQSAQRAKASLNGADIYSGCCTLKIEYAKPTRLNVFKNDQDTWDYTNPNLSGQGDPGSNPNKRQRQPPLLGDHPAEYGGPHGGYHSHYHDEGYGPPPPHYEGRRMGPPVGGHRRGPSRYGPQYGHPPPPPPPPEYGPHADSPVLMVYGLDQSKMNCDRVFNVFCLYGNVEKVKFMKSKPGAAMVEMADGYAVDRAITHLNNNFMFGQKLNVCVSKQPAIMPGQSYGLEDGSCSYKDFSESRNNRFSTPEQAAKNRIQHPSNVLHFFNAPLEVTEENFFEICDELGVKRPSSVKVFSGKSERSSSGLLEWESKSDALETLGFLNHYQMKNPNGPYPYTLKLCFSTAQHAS

Target | log2 fold change [1] | log2 fold change [2] | log2 fold change [3] | log2 fold change [4] | log2 fold change [5] | log2 fold change [6] | log2 fold change [7] | log2 fold change [8] | log2 fold change [9] | log2 fold change [10]
INPPL1 (UniProt O15357) | 0.023 | 0.01 | 0.028 | -0.02 | -0.047 | 0.095 | -0.017 | -0.06 | 0.005 | 0.019
HNRNPH2 (UniProt P55795) | -0.004 | 0.025 | -0.003 | 0.05 | -0.056 | 0.008 | -0.01 | -0.056 | -0.025 | -0.074
HAUS2 (UniProt Q9NVX0) | -0.076 | -0.005 | 0.097 | 0.018 | 0.038 | 0.036 | 0.141 | -0.089 | 0.048 | -0.007
KEAP1 (UniProt Q14145) | 0.014 | 0 | 0.01 | -0.008 | -0.001 | -0.016 | -0.017 | 0.044 | -0.018 | 0.033
HECTD4 (UniProt J3KPF0) | 0.04 | 0.035 | 0.014 | 0.009 | -0.09 | 0.037 | 0.007 | 0.043 | 0.006 | -0.024
KHDRBS1 (UniProt Q07666) | -0.025 | 0.004 | 0.034 | -0.024 | -0.024 | -0.002 | 0.083 | -0.048 | -0.004 | -0.008
HNRNPD isoform 2 (UniProt Q14103) | 0.011 | 0.002 | -0.052 | 0.022 | 0.029 | -0.036 | 0.857 (active) | -0.135 | 0 | -0.08
HMGCL (UniProt P35914) | -0.017 | 0.01 | 0.027 | 0.037 | 0.014 | 0.037 | 0.05 | -0.02 | -0.013 | -0.01
GPA33 (UniProt Q99795) | -0.038 | -0.014 | -0.047 | -0.011 | 0.081 | -0.032 | -0.925 (active) | 0.612 (active) | -0.005 | 
GOLPH3L (UniProt Q9H4A5) | 0.068 | 0.025 | 0.033 | -0.055 | -0.023 | 0.048 | -0.034 | -0.08 | 0.046 | -0.092
GSTCD (UniProt Q8NEC7) | 0.028 | 0.057 | -0.039 | -0.018 | -0.05 | 0.011 | -0.055 | -0.015 | 0.034 | 0.037
HADH isoform 2 (UniProt Q16836) | -0.032 | -0.022 | -0.049 | 0.002 | 0.004 | 0.009 | 0.066 | -0.054 | -0.096 | 0.004
HNRNPLL (UniProt Q8WVV9) | 0.004 | 0.046 | 0.018 | 0.008 | -0.027 | -0.004 | -0.006 | -0.013 | -0.001 | 0.034
HSPB1 (UniProt P04792) | -0.001 | -0.003 | 0.019 | 0.008 | -0.02 | 0.01 | 0.005 | -0.042 | 0.024 | 0.005
GTF2H4 (UniProt Q92759) | -0.047 | 0.007 | 0.039 | -0.099 | -0.046 | 0.028 | 0.063 | -0.075 | 0.029 | 0.034
HNRNPDL (UniProt O14979) | -0.039 | 0.026 | -0.03 | 0.008 | -0.002 | 0.003 | 0.043 | 0.018 | -0.036 | -0.098

Target | log2 fold change [1] | log2 fold change [2] | log2 fold change [3] | log2 fold change [4] | log2 fold change [5] | log2 fold change [6] | log2 fold change [7] | log2 fold change [8] | log2 fold change [9] | log2 fold change [10]
GPR108 (UniProt Q9NPR9) | 0.001 | -0.059 | -0.03 | 0.01 | 0.03 | 0.031 | 0.057 | 0.01 | 0.092 | 0.019
HSD17B10 (UniProt Q99714) | 0.017 | -0.016 | -0.021 | -0.006 | -0.015 | -0.022 | -0.081 | 0.024 | -0.022 | -0.014
GSTM2 (UniProt P28161) | -0.005 | 0.07 | 0.024 | 0.015 | 0.005 | -0.027 | 0.131 | -0.091 | 0.003 | 
H2AFY (UniProt O75367) | -0.042 | 0.013 | 0.094 | 0.131 | -0.036 | -0.001 | -0.059 | 0.056 | -0.077 | 0.104
HNRNPM (UniProt M0R019) | -0.137 |  |  |  |  |  |  |  |  | 
HNRNPL (UniProt P14866) | 0.01 | 0.023 | 0.021 | -0.052 | -0.047 | 0.061 | -0.012 | -0.056 | 0.017 | 0.023
IMPDH2 (UniProt P12268) | 0.015 | 0.009 | -0.056 | -0.015 | 0.012 | 0.039 | 0.11 | 0.01 | -0.001 | -0.005
HDAC2 (UniProt Q92769) | -0.025 | 0.035 | 0.009 | -0.012 | -0.009 | 0.002 | -0.052 | 0.055 | 0.02 | -0.024
HDAC10 (UniProt Q969S8) | 0.142 | -0.093 | 0.009 | -0.052 | -0.056 | -0.117 | -0.026 | 0.02 | -0.052 | -0.069
HK1 isoform 2 (UniProt P19367) | 0.009 | 0.003 | 0.012 | -0.023 | -0.004 | 0.014 | -0.008 | -0.013 | -0.015 | 0.004
HMGB1 (UniProt P09429) | -0.01 | -0.014 | -0.013 | 0.102 | 0.035 | -0.039 | 0.389 (active) | -0.184 | -0.011 | -0.075
INF2 (UniProt Q27J81) | 0 | -0.059 | 0.104 | -0.07 | -0.052 | -0.01 | -0.064 | -0.045 | 0.036 | 0.019
HSP90AA4P (UniProt Q58FG1) | -0.002 | 0 | 0.377 | 0.006 | 0.005 | -0.076 | 0.26 | 0.041 | -0.03 | 0.033
HNRNPM (UniProt P52272) | -0.017 | -0.013 | 0.079 | 0.027 | -0.107 | 0.046 | -0.017 | -0.01 | 0.055 | 0.024
GMIP (UniProt Q9P107) | 0.041 | 0.048 | -0.024 | -0.01 | 0 | -0.005 | -0.027 | -0.004 | 0.007 | 0.034

Source: the supplement of paper PMC10849652
